Experimental data from PubChem BioAssay (NCATS).
Records with an inconclusive call do not appear. A call without a number means that no potency is given here. Values without a mark were called inactive. Calls of active or inactive are those of the source. Calls follow the shape of the dose curve; as a rule, active = well fitted inhibition curve with a large enough effect; inconclusive = small, poorly fitted or top-dose-only effect; inactive = no such curve, though single readings can be large or run the other way.

Target: Rap guanine nucleotide exchange factor 4 (Homo sapiens) (UniProt Q8WZA2)
Sequence (Q8WZA2 whole entry, looked up): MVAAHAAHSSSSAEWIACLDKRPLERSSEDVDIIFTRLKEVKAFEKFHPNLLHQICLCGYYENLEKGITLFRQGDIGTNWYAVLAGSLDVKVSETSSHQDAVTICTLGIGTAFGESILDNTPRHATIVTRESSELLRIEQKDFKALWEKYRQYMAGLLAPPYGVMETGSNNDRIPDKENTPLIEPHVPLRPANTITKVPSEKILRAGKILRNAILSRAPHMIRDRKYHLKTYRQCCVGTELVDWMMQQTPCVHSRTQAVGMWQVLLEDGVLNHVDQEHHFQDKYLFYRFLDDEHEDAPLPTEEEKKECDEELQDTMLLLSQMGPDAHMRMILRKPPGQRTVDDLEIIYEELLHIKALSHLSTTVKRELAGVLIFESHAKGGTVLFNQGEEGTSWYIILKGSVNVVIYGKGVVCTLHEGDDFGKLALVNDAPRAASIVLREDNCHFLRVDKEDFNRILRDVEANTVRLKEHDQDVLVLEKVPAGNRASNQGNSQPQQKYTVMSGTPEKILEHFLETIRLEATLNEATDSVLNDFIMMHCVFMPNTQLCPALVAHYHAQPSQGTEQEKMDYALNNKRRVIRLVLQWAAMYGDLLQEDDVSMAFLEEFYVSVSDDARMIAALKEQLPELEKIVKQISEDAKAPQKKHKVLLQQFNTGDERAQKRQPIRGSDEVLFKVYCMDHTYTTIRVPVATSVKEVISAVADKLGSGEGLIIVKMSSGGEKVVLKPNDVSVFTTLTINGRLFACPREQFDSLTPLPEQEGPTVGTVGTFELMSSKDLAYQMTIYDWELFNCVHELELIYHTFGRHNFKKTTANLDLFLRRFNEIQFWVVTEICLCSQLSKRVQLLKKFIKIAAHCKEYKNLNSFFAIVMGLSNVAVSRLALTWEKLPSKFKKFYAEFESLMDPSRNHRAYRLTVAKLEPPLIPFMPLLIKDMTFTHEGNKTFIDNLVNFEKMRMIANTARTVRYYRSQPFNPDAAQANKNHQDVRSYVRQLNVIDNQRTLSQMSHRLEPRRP
Assay: Confirmatory qHTS for antagonist of cAMP-regulated guanine nucleotide exchange factor 4 (EPAC2) (AID 1645885); also: nearly all actives have a fitted effect of over 25% in size; also: potency is read from the fitted curve at half-maximal effect
Conditions: EPAC2 Rap1B-BODIPY-GDP exchange fluorescence, biochemical; series mostly up to 12.7 µM

SMILES | Potency
O=C(CC1Sc2ccccc2NC1=O)OCc1cc(=O)oc2cc(O)ccc12 (stereo not given) | inactive
Cc1cc2ccccn2c1C(=O)c1ccccc1Br | inactive
COc1cccc(C2=NN(C(=O)c3ccco3)C(c3ccco3)C2)c1 (stereo not given) | inactive
O=C(NCc1ccc(OC(F)(F)F)cc1)c1cccc2c1C(=O)c1ccc(N3CCCC3)cc1S2(=O)=O | inactive
COc1ccc(/C=C/C(=O)c2cccs2)c(OC)c1 | inactive
CN1/C(=C\C=C2/C(=O)Oc3ccccc3C2=O)C(C)(C)c2ccccc21 | inactive
Oc1ccc(Cl)cc1CNc1cccc2cccnc12 | inactive
Nc1ccc(CSc2ccc(Cl)cc2)c(Cl)c1 | 21.3 µM (active)
COc1ccc(C2CC(c3cccs3)=NN2c2ccc(C=O)cc2)cc1 (stereo not given) | inactive
O=S(=O)(c1ccccc1)c1nc(Nc2cccc(O)c2)sc1Cl | inactive
Cc1ccnc(NCc2cccc3ccccc23)c1 | inactive
O=c1oc2c(O)cccc2cc1-c1nc2ccccc2[nH]1 | inactive
COC(=O)C(C)Sc1nc2ccsc2c(=O)n1Cc1ccccc1 (stereo not given) | 26.9 µM (active)
Cc1c(CCC(=O)O)c(=O)oc2c(C)c3occ(-c4ccc(Br)cc4)c3cc12 | inactive
Cn1cc(-c2cnc3c(NC=O)cc(-c4cccc(C(F)(F)F)c4)cn23)cn1 | inactive
CC(NC1=CC(=O)c2cccnc2C1=O)C(O)c1ccccc1 (stereo not given) | inactive

Target: Rap guanine nucleotide exchange factor 3 (Homo sapiens) (UniProt O95398)
Sequence (O95398 whole entry, looked up): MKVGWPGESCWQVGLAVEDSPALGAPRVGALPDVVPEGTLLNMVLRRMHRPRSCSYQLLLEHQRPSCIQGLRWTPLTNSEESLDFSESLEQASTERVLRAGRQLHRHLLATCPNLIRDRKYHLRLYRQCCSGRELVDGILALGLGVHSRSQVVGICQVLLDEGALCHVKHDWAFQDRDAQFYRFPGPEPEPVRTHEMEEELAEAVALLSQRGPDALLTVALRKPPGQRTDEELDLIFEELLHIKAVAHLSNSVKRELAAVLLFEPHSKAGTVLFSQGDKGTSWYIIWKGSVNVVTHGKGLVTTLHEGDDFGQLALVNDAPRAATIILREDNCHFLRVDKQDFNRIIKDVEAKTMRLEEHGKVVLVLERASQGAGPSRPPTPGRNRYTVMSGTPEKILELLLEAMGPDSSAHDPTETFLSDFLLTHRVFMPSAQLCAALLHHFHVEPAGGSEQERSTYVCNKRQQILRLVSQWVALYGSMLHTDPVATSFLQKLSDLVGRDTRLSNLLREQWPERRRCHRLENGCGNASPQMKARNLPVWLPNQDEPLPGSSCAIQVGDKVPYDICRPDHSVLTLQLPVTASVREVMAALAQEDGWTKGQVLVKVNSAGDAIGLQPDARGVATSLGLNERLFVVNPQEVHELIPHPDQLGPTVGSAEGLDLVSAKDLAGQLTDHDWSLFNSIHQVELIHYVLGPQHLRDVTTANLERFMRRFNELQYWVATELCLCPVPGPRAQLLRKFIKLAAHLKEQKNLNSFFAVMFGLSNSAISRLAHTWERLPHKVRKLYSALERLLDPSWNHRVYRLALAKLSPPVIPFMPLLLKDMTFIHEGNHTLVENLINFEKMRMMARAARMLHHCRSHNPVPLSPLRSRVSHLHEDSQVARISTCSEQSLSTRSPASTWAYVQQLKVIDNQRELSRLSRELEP
Assay: Counterscreen qHTS for antagonist of cAMP-regulated guanine nucleotide exchange factor 3 (EPAC1) (AID 1645888);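 also: fluorescence loss as bound BODIPY-GDP is released from Rap1B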
Conditions: Rap1B-BODIPY-GDP nucleotide exchange, fluorescence; series mostly up to 154 µM
Outline: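 Rap1B–BODIPY-GDP (250 nM) with 50 uM GDP; compounds pin-transferred to 9.74 nM–152 uM final (activator) or from 7.32 nM upwards (inhibitor). Fluorescence Ex/Em 480/540 nm read at 5 and 30 min, then after adding cAMP or buffer, at room temperature.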

SMILES | Potency | activity change, negative = inhibition
CCOC(=O)c1c(-c2ccccc2)oc2ccc(O)cc12 | inactive | 
Cc1cc2ccccn2c1C(=O)c1ccccc1Br | inactive | 
CN1c2ccsc2/C(=N/Nc2ccccc2)CS1(=O)=O | inactive | 
COc1cccc(C2=NN(C(=O)c3ccco3)C(c3ccco3)C2)c1 (stereo not given) | inactive | 
Oc1ccccc1Cc1c(O)ccc2ccccc12 | inactive | 
O=c1cc(Cl)c(-c2ccccc2)nn1Cc1ccc(Cl)cc1 | inactive | 
Oc1ccc(Cl)cc1CNc1cccc2cccnc12 | inactive | 
Nc1ccc(CSc2ccc(Cl)cc2)c(Cl)c1 | inactive | 
COc1ccc(C2CC(c3cccs3)=NN2c2ccc(C=O)cc2)cc1 (stereo not given) | inactive | 
O=S(=O)(c1ccccc1)c1nc(Nc2cccc(O)c2)sc1Cl | inactive | 
CCC(=O)N(CCC(c1ccccc1)c1ccco1)Cc1cccs1 (stereo not given) | inactive | 
O=C(COc1ccc(Cl)cc1Cl)NNC(=S)NCc1ccco1 | inactive | 
O=c1oc2c(O)cccc2cc1-c1nc2ccccc2[nH]1 |  | -8.32% [at 30.8 µM]
O=C1OC(c2ccccc2)(c2ccc(O)cc2)c2ccccc21 (stereo not given) |  | -9.22% [at 30.8 µM]
CCOC(=O)C1CN(S(=O)(=O)c2ccc(C)cc2)c2ccccc2O1 (stereo not given) | inactive | 
OC[C@@H]1[C@@H](c2ccccc2)C(c2ccccc2)=NN1c1ccccc1 | inactive | 
Clc1ccc(C2Nc3cccc4cccc(c34)N2)c(Cl)c1 | inactive | 
COc1cc(C2CC(=O)Oc3cc(C)c(Cl)c(C)c32)cc(OC)c1OC (stereo not given) |  | -10.7% [at 30.8 µM]
Cc1ccc(-c2nc(S(=O)(=O)c3ccc(C)cc3)c(N3CCOCC3)o2)cc1 | inactive | 
COc1ccc(-c2n[nH]c(C)c2-c2ccccc2OC)c(O)c1 | inactive | 
COC(=O)C(C)Sc1nc2ccsc2c(=O)n1Cc1ccccc1 (stereo not given) | inactive | 
CCc1ccccc1NC1c2ccccc2C(=O)N1Cc1ccco1 (stereo not given) |  | -4.2% [at 30.8 µM]
COc1cc(C)nc(N2CCCC(C(=O)Nc3cc(Cl)ccc3OC)C2)n1 (stereo not given) | inactive | 
Cc1c(CCC(=O)O)c(=O)oc2c(C)c3occ(-c4ccc(Br)cc4)c3cc12 | inactive | 
CN(C)/C=C/c1onc(-c2c(Cl)cccc2Cl)c1C#N | inactive | 
Cn1cc(-c2cnc3c(NC=O)cc(-c4cccc(C(F)(F)F)c4)cn23)cn1 | inactive | 
Oc1ccc(/C(Cc2ccccn2)=N\Nc2ccccc2)c(O)c1 | inactive | 
COc1ccc(-c2nc3ccccc3nc2-c2ccccc2)cc1OC | inactive | 
CC(NC1=CC(=O)c2cccnc2C1=O)C(O)c1ccccc1 (stereo not given) | inactive | 
